# Source: PubChem BioAssay (NCI)
# About 83,000 compounds went through this panel and 20% of them were active in at least one assay; those are over-represented in the sample as a whole.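 Plates (96-well) were seeded with cells, treated with compound at one concentration, and incubated for 48 hours before percent growth was determined.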 A number with no mark means an inactive call. The source made the active and inactive calls. The calls were made as follows: active = growth percent below 10; inactive = the rest.
# Experiments:
# Experiment in all cases: NCI-60 one-dose screen, 48 h (100 = growth as untreated, 0 = no growth, -100 = all killed)
# Settings in all cases: 10 µM unless noted
# HCT-15 colon = system: HCT-15 colon
# HT29 colon = system: HT29 colon
# SNB-75 CNS = system: SNB-75 CNS
# SNB-19 CNS = system: SNB-19 CNS
# PC-3 prostate = system: PC-3 prostate
# UACC-62 melanoma = system: UACC-62 melanoma
# SK-MEL-28 melanoma = system: SK-MEL-28 melanoma
# SK-MEL-2 melanoma = system: SK-MEL-2 melanoma
# EKVX NSCLC = system: EKVX NSCLC
# SN12C renal = system: SN12C renal
# UO-31 renal = system: UO-31 renal
# TK-10 renal = system: TK-10 renal
# ACHN renal = system: ACHN renal
# CAKI-1 renal = system: CAKI-1 renal
# CCRF-CEM leukemia = system: CCRF-CEM leukemia
# MOLT-4 leukemia = system: MOLT-4 leukemia
# LOX IMVI melanoma = system: LOX IMVI melanoma
# A498 renal = system: A498 renal
# SK-MEL-5 melanoma = system: SK-MEL-5 melanoma
Compound,growth (HCT-15 colon),growth (HT29 colon),growth (SNB-75 CNS),growth (SNB-19 CNS),growth (PC-3 prostate),growth (UACC-62 melanoma),growth (SK-MEL-28 melanoma),growth (SK-MEL-2 melanoma),growth (EKVX NSCLC),growth (SN12C renal),growth (UO-31 renal),growth (TK-10 renal) [%],growth (ACHN renal),growth (CAKI-1 renal),growth (CCRF-CEM leukemia),growth (MOLT-4 leukemia),growth (LOX IMVI melanoma),growth (A498 renal),growth (SK-MEL-5 melanoma)
COc1ccc(/C=C2\Oc3cc(OCCCCN4CCCC4)ccc3C2=O)cc1,9.45% (active),6.71% (active),98.1%,83.7%,75.6%,90.5%,107%,98.9%,91.5%,90.3%,68%,98.1,95.5%,95%,13.8%,42.7%,,,
CCc1nc(N)nc(N)c1C#CC(C)c1cc(-c2ccnc(C)c2)c2oc(C)nc2c1 (stereo not drawn),10.7%,6.46% (active),-23.2% (active),7.53% (active),16.5%,-12.3% (active),41.1%,30.1%,19.2%,6.91% (active),9.81% (active),25.2,9.82% (active),,0.474% (active),1.69% (active),-18.8% (active),10.8%,
COc1cccc(-c2nc3sccn3c2-c2ccnc(NCCNS(=O)(=O)c3ccc(F)cc3)c2)c1,17.2%,24%,22.9%,50.5%,16.3%,-9.01% (active),45.2%,21.3%,28.2%,,16.7%,46.5,,18.4%,14.2%,7.99% (active),25.1%,18.2%,-53.1% (active)
O=C(N=Nc1c(O)[nH]c2ccc(Br)cc12)c1cc(-c2ccccc2)on1,103%,97%,58.4%,102%,100%,103%,106%,95.6%,,100%,90.5%,108,103%,88.7%,102%,100%,94.8%,77.6%,99.9%
Cc1nc(/N=C(\N)NC(=O)Nc2cccc([N+](=O)[O-])c2)sc1C,30.1%,42.8%,58.3%,90.1%,77.1%,63.1%,80.5%,88.1%,77.3%,86.9%,83%,110,92%,58.3%,69.1%,51.5%,,57.2%,91.1%
Cc1cc(NS(=O)(=O)c2ccc(-c3cnc(C4CC4)o3)cc2)ccc1Cl,17%,-17.1% (active),-0.004% (active),44.3%,24.7%,26.4%,50.5%,45.3%,28.5%,48.4%,,54.3,40.4%,34.7%,14.4%,17.8%,46.5%,-17.8% (active),24.8%
CCN(CC)CCCCNc1c2ccc(Cl)cc2nc2ccc(OC)cc12,-21.2% (active),3.91% (active),-95.3% (active),1.53% (active),-45.9% (active),-30.8% (active),-82.5% (active),2.05% (active),-8.96% (active),4.57% (active),-14.6% (active),15.4,-56.7% (active),9.92% (active),-27.8% (active),-22.2% (active),-57.3% (active),-83.9% (active),
COc1ccc(-c2nc3ccc(-c4nc5ccc(N6CCN(C)CC6)cc5[nH]4)cc3[nH]2)cc1OC,91%,49.4%,54%,90.3%,62.8%,19.2%,39%,45%,,71.1%,99.4%,84.3,100%,71.9%,51.7%,61.1%,,76.6%,26.3%
COc1cc(C)c(C2C(C#N)=C(N)Oc3n[nH]c(-c4cccs4)c32)cc1C(C)C (stereo not drawn),96.2%,98.9%,86.8%,103%,95.3%,96.1%,112%,102%,97%,103%,98.7%,98.2,108%,,81.5%,79.4%,98.6%,93%,
CSc1nc(NCc2ccccc2)c(C#N)c(-c2cccc([N+](=O)[O-])c2)n1,95.9%,103%,68.2%,94.9%,94.5%,79%,102%,102%,85.4%,,78.3%,124,95.6%,75.4%,99.7%,103%,92.1%,66.1%,100%
COc1ccc(CCNc2nc(SC)nc(-c3cccc([N+](=O)[O-])c3)c2C#N)cc1OC,90.9%,93.6%,61.8%,71.9%,75.2%,80.8%,91.8%,98.6%,80.5%,,,112,72%,78%,98.7%,95%,88.6%,94.8%,88.2%
CCCCn1c(-c2ccc(C(=O)O/N=C(\N)c3ccc4ccccc4c3)cc2)nc(-c2ccccc2)c1-c1ccccc1,52.1%,74.3%,23.3%,70.3%,64.8%,76.2%,88.5%,96.4%,75.7%,,-24.1% (active),86.2,-72.7% (active),32.3%,40.8%,62.8%,,,
CCC(=O)c1ccc(Cl)s1,105%,96.9%,91.4%,102%,98.4%,106%,99.6%,102%,117%,101%,98%,103,107%,102%,101%,94%,107%,98.4%,
O=C1NC(=S)NC(=O)C1CC(=O)n1c(-c2ccccc2)nc2ccccc21,94.3%,106%,66.5%,94.8%,97.7%,94.9%,112%,110%,82.4%,,73.5%,143,86.6%,77.2%,110%,99.9%,88.7%,89%,98.5%
Cn1ccnc1C(=O)/C=C/c1ccc(CC(=O)Nc2ccccc2)cc1,6.26% (active),5.1% (active),11.3%,10.3%,25.7%,26.7%,55%,54.6%,17.6%,16.1%,16%,17.6,29%,,2.06% (active),-1.23% (active),8.77% (active),44.9%,
CCOC(=O)c1c(C(=O)OCC)c2cc(-c3ccn4c(C(=O)c5ccccc5)c(C(=O)OCC)c(C(=O)OCC)c4c3)ccn2c1C(=O)c1ccccc1,95.6%,97.3%,84.1%,100%,80.6%,85.2%,113%,89.8%,90.4%,93.6%,,112,96.3%,,72.9%,68.1%,85.1%,86.8%,
CC(C)(O)c1cn(CCCCN2C(=O)C(=O)c3ccccc32)nn1,101%,107%,68%,95.9%,96.3%,98.1%,113%,101%,,102%,82.7%,108,104%,93.9%,101%,94.6%,91.6%,71.7%,99.7%
